# Source: PubChem
# An excerpt weighted towards active compounds, which were near 11% of everything screened.
# Pf growth 48h = P. falciparum growth inhibition at 48 hours (one generation) | P. falciparum luciferase growth in erythrocytes, 48 h | Potency, µM (highest dose often 28.7 µM), without a hit: at the top dose activity change, negative = inhibition, hits mostly inhibitors | 310,000 compounds, 5.9% hits; also: % is scaled to controls: 0 for no effect and ±100 for the full control effect
#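 Growth was read as firefly luciferase luminescence after a 48 h, 37 C, 5% CO2 exposure of compounds to reporter-bearing P. falciparum cultures (0.1% parasitemia, 2% hematocrit final) in Albumax-supplemented RPMI 1640.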
# Vaccinia Venus = inhibitors of vaccinia virus (Venus reporter) | 330,000 compounds, 0.46% hits | Potency, µM (highest dose often 36.5 µM), without a hit: at the highest dose activity change, negative = inhibition, most hits filed as inhibitors | Vaccinia virus Venus reporter expression, fluorescence | AID 720580; calls by dose curve; tested in A549 cells; also: % is scaled to controls: 0 for no effect and ±100 for the full control effect; nearly all actives have a fitted effect of over 30% in size
# NS1 inh = blocks influenza NS1 protein function | 270,000 compounds, 0.4% hits | Potency, µM (doses to about 46.1 µM), inactives show top-dose activity, positive = more growth; calls by dose curve; also: actives are rising curves; nearly all actives have a fitted effect of over 50% in size
#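 Recovery from NS1-induced slow growth read by OD600 in budding yeast switched to galactose assay medium (pH 6.0, -URA) at 1:100 dilution. Compound 23 nl per well; the matching strain lacking NS1 serves as control.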
# HCV inh = HCV inhibition. Potency, µM (doses to about 41.8 µM), for inactives: at the highest dose activity change, negative = inhibition, most hits filed as inhibitors. Huh7.5.1 HCVcc-Cre infection, luciferase reporter, 44 h. AID 651820. 340,000 compounds, 3.4% hits; also: % is scaled to controls: 0 for no effect and ±100 for the full control effect
#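 After 44 h co-culture of compound, cells and HCVcc-Cre (~0.5 moi), substrate is added for 15 min at room temperature and luciferase measured over 15 sec. Cells were seeded at 1,000/well and pre-cultured 4 h.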
# Pf growth 96h = P. falciparum growth inhibition at 96 hour, primary screen for plastid delayed-death inhibitors. P. falciparum luciferase reporter growth, 96 h. Potency, µM (series often up to 28.7 µM), without a hit: at the top dose activity change, negative = inhibition, hits mostly inhibitors. 320,000 compounds, 6.9% hits. AID 504834; also: % is scaled to controls: 0 for no effect and ±100 for the full control effect
#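 Erythrocytes infected with luciferase-expressing P. falciparum were dispensed at 2% hematocrit and 0.05% parasitemia (final), then incubated with compounds 96 hours at 37 C in 5% CO2. Luminescence after detection reagent addition reported growth.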
# VACV mCherry inh = inhibitors of vaccinia virus infection (mCherry reporter signal) | Vaccinia virus mCherry reporter infection, fluorescence | Potency, µM (highest dose often 36.5 µM), for the others: at the top dose activity change, negative = inhibition, hits mostly inhibitors | 310,000 compounds, 0.63% hits; calls by dose curve; tested in A549 cells; also: % is scaled to controls: 0 for no effect and ±100 for the full control effect; nearly all actives have a fitted effect of over 35% in size
# Numbers without * were called inactive; i = inactive; u = inconclusive; x = not tested or not shown; [ ] = another dose, or the depositor's remark. Unless noted, calls follow the shape of the dose curve; as a rule, active = well fitted inhibition curve with a large enough effect; inconclusive = small, poorly fitted or top-dose-only effect, or another doubt; inactive = no such curve, though single readings can be large or run the other way. Potency is read from the fitted curve at half-maximal effect.
SMILES,Pf growth 48h,Vaccinia Venus,NS1 inh,HCV inh,Pf growth 96h,VACV mCherry inh
CCc1ccc(CNC(=O)CN2C(=O)CSc3ccc(S(=O)(=O)N4CCOCC4)cc32)cc1,x,-7%,x,x,x,-10%
CCc1ccc(NC(=O)Cn2c(=O)n(CCCC(=O)NCc3ccccc3OC)c(=O)c3ccccc32)cc1,x,-11%,x,x,x,-16%
COc1cc(/C=C2\SC(=S)NC2=O)ccc1OS(=O)(=O)c1ccccc1,-29%,x,-56%,7%,211%,x
CCC(C)C(=O)Nc1nc(C)c(-c2csc(Nc3cc(OC)ccc3OC)n2)s1 (configuration not stated),2.3µM*,u,17%,u,9.3µM*,u
O=C(Cc1ccc2c(c1)CCCC2)Nc1ccccc1Br,3.7µM*,-9%,-2%,8%,2.6µM*,-3%
CNC(=S)N/N=C/c1cc(C)ccc1C,-18%,x,x,-2%,u,x
O=C(CN(CC1CCCO1)C(=O)CCC(=O)Nc1nccs1)NCC1CCCO1 (configuration not stated),0%,-10%,3%,-1%,13µM*,x
Cc1ncc(CO)c(CNc2ccc(Oc3ccccc3)cc2)c1O,u,-9%,-5%,11µM*,74%,u
COc1cc(CN(C(=O)c2ccc(OC(C)C)cc2)C2CCS(=O)(=O)C2)cc(OC)c1OC (configuration not stated),x,-10%,x,x,x,-3%
COc1ccc(C(C[N+](=O)[O-])c2c(C)[nH]c3ccccc23)cc1OC (configuration not stated),2.1µM*,-28%,-7%,u,u,u
CC(C)(C)c1ccc(C(=O)N2CCC2(C)C(=O)Nc2ccc3[nH]ncc3c2)cc1 (configuration not stated),x,-10%,x,x,x,i
OC(CNCc1ccccc1)Cn1ccc2ccccc21 (configuration not stated),9.3µM*,x,15%,11µM*,u,x
CC1Cc2ccccc2N1CC(=O)NC(=O)NCc1ccccc1 (configuration not stated),-3%,4%,x,17%,-14%,u
OCCN1CCN(c2ncnc3c2cnn3-c2cccc(Cl)c2)CC1,x,8%,x,x,x,-10%
CCOC(=O)N1CCN(Cc2nc3c(c(=O)n(C)c(=O)n3C)n2Cc2cccc3ccccc23)CC1,12µM*,16%,-64%,10%,8.3µM*,x
CCC(CC)NC(=O)c1cc(OC)c(OC)cc1[N+](=O)[O-],2%,-8%,7%,24%,64%,i
CNC(=S)N1CCN(c2nc(-c3cccc(OC)c3)cs2)CC1,-12%,x,10%,u,12µM*,x
CC(C)OP(=O)(OC(C)C)C1(O)C(=O)Nc2ccccc21 (configuration not stated),-1%,-6%,11%,1%,2.6µM*,i
CCOc1c(OC(C)=O)ccc(/C=C/c2ccc3cccc(OC(C)=O)c3n2)c1[N+](=O)[O-],6.6µM*,x,-58%,8.9µM*,8.3µM*,x
COCCNC(=O)c1c(N)n(/N=C/c2cccs2)c2nc3ccccc3nc12,0%,-8%,1%,u,x,i
O=C(Cc1ccc(F)cc1)Nc1cccc(-c2cn3c(n2)SCC3)c1,-6%,-17%,x,u,-4%,-10%
O=C1c2cccc3c(N4CCCCC4)ccc(c23)C(=O)N1c1ccccn1,16%,3%,-7%,8%,55%,x
Oc1cccc[c]1[Hg][Cl],1.1µM*,x,x,x,1.1µM*,x
CCOC(=O)c1cnn(-c2cccc(Cl)c2)c1N,55%,x,-12%,9%,27%,x
CCCc1cc(=O)oc2cc(C)c(CN3CCCC3)c(O)c12,u,x,11%,u,u,x
SMILES,Pf growth 48h,Vaccinia Venus,NS1 inh,HCV inh,Pf growth 96h,VACV mCherry inh
Nc1ccc(C#Cc2ccccc2)cc1,127%,x,-11%,u,229%,x
CNC(=O)CSc1nc(-c2ccccc2)c(-c2ccccc2)[nH]1,15%,x,-20%,9%,78%,x
O=C(Nc1nnc(SCc2ccc(Cl)cc2)s1)C1CC(=O)N(Cc2ccccc2)C1 (configuration not stated),20%,-24%,5%,-5%,5%,-28%
COc1cc(-n2c(=S)[nH]c3ccccc3c2=O)c(Cl)cc1Cl,9%,u,-35%,u,13%,x
Cc1nc(-c2ccc(Cl)cc2)sc1C(=O)NNC(=O)C(C)C,21%,-12%,-4%,10%,38%,i
CCC(=O)NC(c1ccc([N+](=O)[O-])cc1)c1c(O)ccc2ccccc12 (configuration not stated),4.1µM*,x,12%,u,u,x
CCOC(=O)Cc1csc(NS(=O)(=O)Cc2ccccc2)n1,3%,-17%,-2%,3%,21%,-11%
CN1CCN(CCCNc2nc3ccccc3c3nc(-c4ccccc4)nn23)CC1,x,x,-3%,u,x,x
Cc1ccc(S(=O)(=O)N(C)C)cc1NC(=O)CSc1ncn[nH]1,u,-12%,9%,-1%,-13%,-8%
CCC(=O)c1ccc(OCC(=O)N2CCN(CC(=O)Nc3ccccc3C(F)(F)F)CC2)cc1,x,-9%,x,13µM*,x,i
COc1ccc(-c2[nH]ncc2CN(C)C(C)c2cccs2)c(F)c1 (configuration not stated),-21%,-17%,2%,-11%,12µM*,-15%
Cc1ccc(N(C(=O)Cn2nnc(-c3ccc(F)cc3)n2)C(C(=O)NC(C)(C)C)c2ccncc2)cc1 (configuration not stated),4.7µM*,-13%,7%,u,-4%,i
CNS(=O)(=O)c1cc(NC(=O)CCNC(=O)c2ccco2)ccc1C,1%,-9%,9%,-12%,2%,-1%
Clc1ccc(Cn2ccc3ccccc32)cn1,-9%,3%,1%,-6%,u,-14%
O=C(Nc1ccccc1)c1ccc(CSc2ncccn2)cc1,263%,-25%,-20%,-6%,201%,-3%
Cc1nn(Cc2ccccc2)c2sc(C(=O)NCc3cccnc3)cc12,u,-23%,-20%,7.9µM*,u,u
C=CCNC(=S)N/N=C/c1ccc(C)cc1C,10µM*,-11%,x,-19%,u,i
COc1ccc(C2=CC(c3ccc(OC)c(OC)c3)c3c(c4ccccc4oc3=O)O2)cc1OC (configuration not stated),2.6µM*,-30%,4%,10µM*,8.3µM*,-15%
Cc1ccc(Nc2cc(C)nc3ccc(C)cc23)cc1,-105%,u,16%,u,0.042µM*,u
COCCNC(=S)Nc1cc(OC)c(NC(=O)c2ccco2)cc1OC,18%,-8%,2%,13µM*,14%,-20%
COc1ccc(S(=O)(=O)N2CCOCC2)cc1NC(=O)CN1CCC(Cc2ccccc2)CC1,12µM*,u,-30%,10µM*,4.7µM*,u
